The source of these data is PMC7862700, “An all-to-all approach to the identification of sequence-specific readers for epigenetic DNA modifications on cytosine”.

What all share (assay): DAPPL (digital affinity profiling via proximity ligation, sequencing); 10 mM Tris-HCl pH 7.5, 50 mM NaCl, 1 mM DTT, 4% glycerol, room temperature, 30 min; GST-TFs on glutathione beads, 16-mer random dsDNA library, 0.1% formaldehyde crosslink after washing; high values mean tight binding
The target of experiment [1] is T1, FEV (Homo sapiens, UniProt Q99581 1-238).
T1 sequence: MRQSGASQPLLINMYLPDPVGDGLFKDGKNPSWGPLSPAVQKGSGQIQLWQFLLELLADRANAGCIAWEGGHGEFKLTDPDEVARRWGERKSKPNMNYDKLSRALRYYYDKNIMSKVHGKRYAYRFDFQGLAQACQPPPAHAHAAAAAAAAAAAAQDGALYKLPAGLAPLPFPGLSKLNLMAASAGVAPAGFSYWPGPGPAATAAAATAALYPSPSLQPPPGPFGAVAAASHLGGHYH
Conditions: protein: recombinant; tags: N-terminal GST; dsDNA, one strand shown. An outline of the steps:
(§1)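 Yeast served to express human transcription factors as GST fusions, which were then captured on glutathione beads and labelled with DNA barcodes. Pooled with a tag-only sample, they were incubated with 200 nmole of a 16-mer random double-stranded DNA library for 30 min at room temperature in Tris/NaCl/DTT/glycerol buffer, washed, crosslinked with 0.1% formaldehyde, ligated by proximity, amplified by PCR and sequenced. Dividing each hexamer's read frequency for a factor by its frequency for the tag-only sample gives the binding signal.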

The target in experiment [2] is ETV5 (Homo sapiens, UniProt P41161 1-510). The conditions noted are these: protein: recombinant; tags: N-terminal GST; dsDNA, one strand shown. A digest of the protocol:
as §1

Experiment [3] concerns the target HSF1 (Homo sapiens, UniProt Q00613 1-529). The conditions noted are these: protein: recombinant; tags: N-terminal GST; chain copies: 3; dsDNA, one strand shown. A digest of the protocol: as §1
Experiment [4] concerns the target T2, SPIC (Homo sapiens, UniProt Q8N5J4 1-248).
T2 sequence: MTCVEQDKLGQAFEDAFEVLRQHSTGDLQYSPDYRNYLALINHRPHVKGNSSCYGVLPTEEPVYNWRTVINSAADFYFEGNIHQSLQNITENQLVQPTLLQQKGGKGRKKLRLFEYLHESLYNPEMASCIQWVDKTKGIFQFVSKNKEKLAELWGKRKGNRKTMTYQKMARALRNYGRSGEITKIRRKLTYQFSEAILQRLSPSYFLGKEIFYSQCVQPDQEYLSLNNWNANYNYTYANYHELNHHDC
The conditions noted are these: protein: recombinant; tags: N-terminal GST; dsDNA, one strand shown. A digest of the protocol: as §1

Experiment [5] addresses ELF4 (Homo sapiens, UniProt Q99607 1-663). The conditions noted are these: protein: recombinant; tags: N-terminal GST; dsDNA, one strand shown. A digest of the protocol:
as §1

The target in experiment [6] is T3, ELK4 (Homo sapiens, UniProt P28324-2 1-405).
T3 sequence: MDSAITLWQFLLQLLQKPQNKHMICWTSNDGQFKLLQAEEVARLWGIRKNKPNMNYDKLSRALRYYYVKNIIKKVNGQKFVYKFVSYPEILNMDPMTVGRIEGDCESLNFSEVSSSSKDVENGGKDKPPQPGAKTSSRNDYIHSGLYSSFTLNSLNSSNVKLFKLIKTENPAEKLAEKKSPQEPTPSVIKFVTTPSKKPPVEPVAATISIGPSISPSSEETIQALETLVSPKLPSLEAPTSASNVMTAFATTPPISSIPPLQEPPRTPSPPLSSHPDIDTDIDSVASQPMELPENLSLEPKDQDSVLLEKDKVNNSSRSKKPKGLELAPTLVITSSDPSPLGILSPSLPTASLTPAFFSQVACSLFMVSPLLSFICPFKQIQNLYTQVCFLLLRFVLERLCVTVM
The conditions noted are these: protein: recombinant; tags: N-terminal GST; dsDNA, one strand shown. A digest of the protocol:
as §1

Experiment [7] addresses T4, ETV2 (Homo sapiens, UniProt O00321 1-342).
T4 sequence: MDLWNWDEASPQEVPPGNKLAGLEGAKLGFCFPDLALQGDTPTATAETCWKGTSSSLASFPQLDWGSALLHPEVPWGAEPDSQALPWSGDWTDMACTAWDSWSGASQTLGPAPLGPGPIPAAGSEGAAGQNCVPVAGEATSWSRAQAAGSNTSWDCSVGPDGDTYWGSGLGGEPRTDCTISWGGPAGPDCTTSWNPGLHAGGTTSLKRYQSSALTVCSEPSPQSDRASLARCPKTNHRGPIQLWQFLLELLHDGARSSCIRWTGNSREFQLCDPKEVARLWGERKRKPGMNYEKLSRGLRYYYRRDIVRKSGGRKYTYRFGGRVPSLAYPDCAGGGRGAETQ
The conditions noted are these: protein: recombinant; tags: N-terminal GST; dsDNA, one strand shown. An outline of the steps: as §1

The target of experiment [8] is T5, ELF3 (Homo sapiens, UniProt P78545 1-371).
T5 sequence: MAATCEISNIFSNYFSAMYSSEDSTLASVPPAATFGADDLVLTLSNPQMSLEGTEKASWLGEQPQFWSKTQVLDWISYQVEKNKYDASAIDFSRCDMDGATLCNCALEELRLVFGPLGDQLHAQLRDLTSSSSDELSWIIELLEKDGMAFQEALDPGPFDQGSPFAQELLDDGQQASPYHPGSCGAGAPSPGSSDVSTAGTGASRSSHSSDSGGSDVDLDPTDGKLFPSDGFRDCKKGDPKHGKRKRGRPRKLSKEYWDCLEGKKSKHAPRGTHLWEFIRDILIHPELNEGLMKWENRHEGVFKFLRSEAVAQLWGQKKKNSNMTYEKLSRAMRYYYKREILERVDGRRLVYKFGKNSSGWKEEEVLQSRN
The conditions noted are these: protein: recombinant; tags: N-terminal GST; dsDNA, one strand shown. A digest of the protocol: as §1

For experiment [9], the target named is CRX (Homo sapiens, UniProt O43186 1-299). The conditions noted are these: protein: recombinant; tags: N-terminal GST; dsDNA, one strand shown. An outline of the steps:
as §1

In experiment [10] the target is ETV1 (Homo sapiens, UniProt P50549 1-477). Conditions: protein: recombinant; tags: N-terminal GST; dsDNA, one strand shown. An outline of the steps:
as §1

The target in experiment [11] is T6, ERF (Homo sapiens, UniProt P50548 1-548).
T6 sequence: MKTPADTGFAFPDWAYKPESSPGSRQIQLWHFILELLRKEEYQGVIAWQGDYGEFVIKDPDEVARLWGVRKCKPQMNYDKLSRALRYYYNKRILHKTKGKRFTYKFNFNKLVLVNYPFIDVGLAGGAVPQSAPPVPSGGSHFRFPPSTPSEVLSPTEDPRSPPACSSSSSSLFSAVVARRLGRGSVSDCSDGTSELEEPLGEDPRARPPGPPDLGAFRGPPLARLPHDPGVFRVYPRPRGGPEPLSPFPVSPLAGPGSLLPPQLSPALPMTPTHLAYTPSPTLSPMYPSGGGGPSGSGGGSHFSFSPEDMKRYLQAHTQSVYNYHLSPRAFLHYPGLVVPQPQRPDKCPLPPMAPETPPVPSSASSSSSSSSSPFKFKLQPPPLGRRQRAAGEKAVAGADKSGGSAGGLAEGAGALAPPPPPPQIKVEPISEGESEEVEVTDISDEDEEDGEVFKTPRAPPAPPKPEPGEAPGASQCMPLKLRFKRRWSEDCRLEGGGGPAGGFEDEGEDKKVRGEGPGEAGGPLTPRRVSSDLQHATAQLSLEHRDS
Conditions: protein: recombinant; tags: N-terminal GST; dsDNA, one strand shown. An outline of the steps: as §1

The target in experiment [12] is T7, ETV3L (Homo sapiens, UniProt Q6ZN32 1-361).
T7 sequence: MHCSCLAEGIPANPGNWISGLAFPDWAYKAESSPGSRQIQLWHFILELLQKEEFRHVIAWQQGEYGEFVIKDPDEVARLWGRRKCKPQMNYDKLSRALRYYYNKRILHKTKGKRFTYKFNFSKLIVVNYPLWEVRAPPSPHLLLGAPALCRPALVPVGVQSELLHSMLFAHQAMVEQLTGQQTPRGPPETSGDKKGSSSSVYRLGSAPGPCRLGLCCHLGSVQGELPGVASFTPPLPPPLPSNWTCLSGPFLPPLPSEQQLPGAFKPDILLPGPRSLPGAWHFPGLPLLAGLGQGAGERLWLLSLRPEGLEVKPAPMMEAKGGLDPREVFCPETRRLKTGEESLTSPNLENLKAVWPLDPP
Conditions: protein: recombinant; tags: N-terminal GST; dsDNA, one strand shown. A digest of the protocol:
as §1

For experiment [13], the target named is T8, ETS2 (Homo sapiens, UniProt P15036 1-469).
T8 sequence: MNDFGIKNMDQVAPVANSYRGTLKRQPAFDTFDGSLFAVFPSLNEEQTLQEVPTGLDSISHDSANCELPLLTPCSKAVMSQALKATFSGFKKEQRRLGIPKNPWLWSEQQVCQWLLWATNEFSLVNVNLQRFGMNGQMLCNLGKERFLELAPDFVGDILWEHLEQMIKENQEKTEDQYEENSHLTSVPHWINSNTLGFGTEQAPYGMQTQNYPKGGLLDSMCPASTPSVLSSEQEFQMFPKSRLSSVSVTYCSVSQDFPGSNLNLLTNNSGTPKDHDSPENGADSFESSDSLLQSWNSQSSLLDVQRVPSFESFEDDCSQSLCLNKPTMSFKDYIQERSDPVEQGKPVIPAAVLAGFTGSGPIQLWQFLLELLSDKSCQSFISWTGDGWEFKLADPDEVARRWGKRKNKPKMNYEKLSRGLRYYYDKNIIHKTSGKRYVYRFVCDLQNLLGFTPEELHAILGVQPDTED
The conditions noted are these: protein: recombinant; tags: N-terminal GST; dsDNA, one strand shown. A digest of the protocol: as §1

Experiment [14] addresses T9, SPDEF (Homo sapiens, UniProt O95238 1-335).
T9 sequence: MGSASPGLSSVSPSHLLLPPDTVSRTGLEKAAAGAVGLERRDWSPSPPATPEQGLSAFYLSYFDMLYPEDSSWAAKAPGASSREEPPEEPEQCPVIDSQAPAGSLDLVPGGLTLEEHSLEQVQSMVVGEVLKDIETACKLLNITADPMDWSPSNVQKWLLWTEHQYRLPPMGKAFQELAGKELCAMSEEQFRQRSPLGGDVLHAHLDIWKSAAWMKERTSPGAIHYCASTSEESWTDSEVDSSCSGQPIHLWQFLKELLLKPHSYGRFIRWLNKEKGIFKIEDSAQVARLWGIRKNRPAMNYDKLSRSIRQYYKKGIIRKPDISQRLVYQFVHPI
Conditions: protein: recombinant; tags: N-terminal GST; dsDNA, one strand shown. A digest of the protocol: as §1

The target of experiment [15] is T10, ETV7 (Homo sapiens, UniProt Q9Y603 1-341).
T10 sequence: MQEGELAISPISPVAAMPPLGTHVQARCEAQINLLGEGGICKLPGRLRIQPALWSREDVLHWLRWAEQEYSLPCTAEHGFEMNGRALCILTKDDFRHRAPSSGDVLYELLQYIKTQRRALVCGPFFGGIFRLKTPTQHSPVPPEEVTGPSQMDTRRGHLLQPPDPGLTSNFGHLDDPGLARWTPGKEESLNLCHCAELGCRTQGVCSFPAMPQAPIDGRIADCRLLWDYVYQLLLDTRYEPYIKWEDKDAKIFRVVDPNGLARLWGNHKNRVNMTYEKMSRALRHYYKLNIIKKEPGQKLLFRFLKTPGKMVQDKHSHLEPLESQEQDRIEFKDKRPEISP
The conditions noted are these: protein: recombinant; tags: N-terminal GST; dsDNA, one strand shown. An outline of the steps: as §1

For experiment [16], the target named is T11, ELF5 (Homo sapiens, UniProt Q9UKW6-2 1-255).
T11 sequence: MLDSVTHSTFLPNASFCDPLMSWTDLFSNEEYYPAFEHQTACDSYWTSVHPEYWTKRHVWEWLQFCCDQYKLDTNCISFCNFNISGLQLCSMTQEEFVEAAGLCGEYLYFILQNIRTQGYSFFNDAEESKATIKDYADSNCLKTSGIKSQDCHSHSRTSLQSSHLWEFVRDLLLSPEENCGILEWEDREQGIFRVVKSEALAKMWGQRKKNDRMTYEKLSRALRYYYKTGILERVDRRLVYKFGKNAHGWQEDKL
Conditions: protein: recombinant; tags: N-terminal GST; dsDNA, one strand shown. A digest of the protocol:
as §1

For experiment [17], the target named is T12, ETV3 (Homo sapiens, UniProt P41162-2 1-143).
T12 sequence: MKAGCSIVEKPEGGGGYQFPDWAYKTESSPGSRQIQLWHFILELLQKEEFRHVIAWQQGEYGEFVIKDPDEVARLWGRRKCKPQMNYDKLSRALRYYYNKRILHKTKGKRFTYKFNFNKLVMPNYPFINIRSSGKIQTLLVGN
The conditions noted are these: protein: recombinant; tags: N-terminal GST; dsDNA, one strand shown. An outline of the steps:
as §1

The target in experiment [18] is ETV6 (Homo sapiens, UniProt P41212 1-452). The conditions noted are these: protein: recombinant; tags: N-terminal GST; dsDNA, one strand shown. A digest of the protocol: as §1
ETV6, sequence (P41212 whole entry): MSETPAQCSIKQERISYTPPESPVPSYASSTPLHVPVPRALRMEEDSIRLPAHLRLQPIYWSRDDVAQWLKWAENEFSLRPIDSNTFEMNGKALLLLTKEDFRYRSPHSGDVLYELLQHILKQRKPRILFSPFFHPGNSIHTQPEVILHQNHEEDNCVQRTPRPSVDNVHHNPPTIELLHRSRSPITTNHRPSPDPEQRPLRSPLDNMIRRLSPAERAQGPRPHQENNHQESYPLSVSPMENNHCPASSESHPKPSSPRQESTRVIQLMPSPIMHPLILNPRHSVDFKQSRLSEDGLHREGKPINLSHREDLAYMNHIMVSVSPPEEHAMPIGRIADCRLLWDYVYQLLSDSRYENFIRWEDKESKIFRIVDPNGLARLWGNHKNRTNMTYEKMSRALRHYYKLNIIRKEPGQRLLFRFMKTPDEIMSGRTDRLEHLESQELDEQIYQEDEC

HSF1, sequence (Q00613 whole entry): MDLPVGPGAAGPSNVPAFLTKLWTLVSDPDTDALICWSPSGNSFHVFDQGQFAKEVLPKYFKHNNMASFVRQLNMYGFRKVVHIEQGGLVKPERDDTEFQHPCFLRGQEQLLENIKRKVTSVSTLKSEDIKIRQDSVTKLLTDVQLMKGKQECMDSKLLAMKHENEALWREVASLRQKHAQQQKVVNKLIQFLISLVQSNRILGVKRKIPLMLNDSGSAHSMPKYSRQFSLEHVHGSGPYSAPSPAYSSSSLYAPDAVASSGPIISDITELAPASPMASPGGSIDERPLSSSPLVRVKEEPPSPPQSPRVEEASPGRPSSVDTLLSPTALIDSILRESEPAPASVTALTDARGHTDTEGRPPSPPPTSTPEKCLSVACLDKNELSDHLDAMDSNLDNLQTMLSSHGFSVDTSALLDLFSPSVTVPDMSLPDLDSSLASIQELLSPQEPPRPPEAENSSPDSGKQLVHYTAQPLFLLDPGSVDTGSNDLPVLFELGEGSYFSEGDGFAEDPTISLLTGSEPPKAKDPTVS
ETV5, sequence (P41161 whole entry): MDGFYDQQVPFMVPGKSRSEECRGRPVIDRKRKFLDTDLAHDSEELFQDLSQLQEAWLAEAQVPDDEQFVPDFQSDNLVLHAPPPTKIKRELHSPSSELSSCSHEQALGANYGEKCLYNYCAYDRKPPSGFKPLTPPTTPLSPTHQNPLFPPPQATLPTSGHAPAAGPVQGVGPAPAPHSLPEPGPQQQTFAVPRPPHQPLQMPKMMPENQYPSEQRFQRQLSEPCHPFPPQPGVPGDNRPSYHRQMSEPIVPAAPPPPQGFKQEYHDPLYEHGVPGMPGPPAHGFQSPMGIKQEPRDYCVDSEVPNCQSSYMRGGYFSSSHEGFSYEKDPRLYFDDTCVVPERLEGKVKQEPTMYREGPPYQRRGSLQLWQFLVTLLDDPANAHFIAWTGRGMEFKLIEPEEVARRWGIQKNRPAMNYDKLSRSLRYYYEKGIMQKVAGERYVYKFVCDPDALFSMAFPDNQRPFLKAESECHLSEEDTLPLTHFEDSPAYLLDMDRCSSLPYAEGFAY
ELF4, sequence (Q99607 whole entry): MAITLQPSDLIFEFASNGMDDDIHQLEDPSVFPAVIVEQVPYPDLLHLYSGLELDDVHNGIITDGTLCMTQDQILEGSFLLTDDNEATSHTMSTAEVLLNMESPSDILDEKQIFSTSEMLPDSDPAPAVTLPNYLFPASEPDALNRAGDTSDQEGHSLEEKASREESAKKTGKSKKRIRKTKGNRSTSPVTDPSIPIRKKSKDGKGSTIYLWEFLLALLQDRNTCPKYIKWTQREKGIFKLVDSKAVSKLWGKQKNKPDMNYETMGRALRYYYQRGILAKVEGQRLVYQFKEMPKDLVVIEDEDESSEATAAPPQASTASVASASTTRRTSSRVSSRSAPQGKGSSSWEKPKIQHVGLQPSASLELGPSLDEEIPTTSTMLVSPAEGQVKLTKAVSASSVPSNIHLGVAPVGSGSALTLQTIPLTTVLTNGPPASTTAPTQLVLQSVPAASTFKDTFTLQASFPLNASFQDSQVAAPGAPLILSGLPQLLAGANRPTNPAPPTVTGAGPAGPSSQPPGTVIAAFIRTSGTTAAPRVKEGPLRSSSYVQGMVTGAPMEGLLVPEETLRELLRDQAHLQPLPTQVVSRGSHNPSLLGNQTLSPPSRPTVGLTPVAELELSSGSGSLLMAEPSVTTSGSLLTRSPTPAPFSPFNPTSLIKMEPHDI
CRX, sequence (O43186 whole entry): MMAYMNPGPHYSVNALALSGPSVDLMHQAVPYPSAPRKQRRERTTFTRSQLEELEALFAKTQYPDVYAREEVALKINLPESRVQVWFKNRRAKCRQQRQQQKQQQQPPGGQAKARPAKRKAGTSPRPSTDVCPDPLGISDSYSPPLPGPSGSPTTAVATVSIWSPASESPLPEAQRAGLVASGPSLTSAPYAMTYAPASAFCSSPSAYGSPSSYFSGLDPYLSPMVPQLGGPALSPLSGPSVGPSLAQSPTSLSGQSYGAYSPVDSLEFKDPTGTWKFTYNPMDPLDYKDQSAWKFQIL
ETV1, sequence (P50549 whole entry): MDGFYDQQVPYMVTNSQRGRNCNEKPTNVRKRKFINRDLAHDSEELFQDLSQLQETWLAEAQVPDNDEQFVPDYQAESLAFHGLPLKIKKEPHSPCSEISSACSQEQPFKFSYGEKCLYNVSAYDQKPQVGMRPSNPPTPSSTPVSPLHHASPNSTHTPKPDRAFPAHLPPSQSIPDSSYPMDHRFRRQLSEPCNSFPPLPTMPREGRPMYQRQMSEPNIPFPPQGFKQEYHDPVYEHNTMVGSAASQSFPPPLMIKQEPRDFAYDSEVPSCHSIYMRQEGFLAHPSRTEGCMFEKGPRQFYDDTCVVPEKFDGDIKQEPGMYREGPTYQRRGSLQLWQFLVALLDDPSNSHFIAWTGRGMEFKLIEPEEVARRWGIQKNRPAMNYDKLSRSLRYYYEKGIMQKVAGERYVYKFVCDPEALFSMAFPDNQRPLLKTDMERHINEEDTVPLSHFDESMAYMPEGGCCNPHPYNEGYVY

As for AATACT, the binding signal in [1] is 1.21 fold enrichment (6-mer frequency, TF over GST control); in [2], 1.27 fold enrichment (6-mer frequency, TF over GST control); in experiment [3] it was 1.34 fold enrichment (6-mer frequency, TF over GST control); in [4], 1.25 fold enrichment (6-mer frequency, TF over GST control); in experiment [5], 1.16 fold enrichment (6-mer frequency, TF over GST control); in experiment [6] it was 1.24 fold enrichment (6-mer frequency, TF over GST control). The binding signal was 1.36 fold enrichment (6-mer frequency, TF over GST control) in experiment [7]; 1.26 fold enrichment (6-mer frequency, TF over GST control) in experiment [8]; 1.47 fold enrichment (6-mer frequency, TF over GST control) in experiment [9]; 1.26 fold enrichment (6-mer frequency, TF over GST control) in experiment [10]; 1.19 fold enrichment (6-mer frequency, TF over GST control) in experiment [11]; 1.24 fold enrichment (6-mer frequency, TF over GST control) in [12]. Also, the binding signal is 1.23 fold enrichment (6-mer frequency, TF over GST control) in experiment [13]; 1.15 fold enrichment (6-mer frequency, TF over GST control) in experiment [14]; 1.31 fold enrichment (6-mer frequency, TF over GST control) in [15]; 1.37 fold enrichment (6-mer frequency, TF over GST control) in [16]; 1.28 fold enrichment (6-mer frequency, TF over GST control) in experiment [17]; 1.4 fold enrichment (6-mer frequency, TF over GST control) in [18].
